Experiment [1] deals with Retinoic acid receptor RXR-alpha (Homo sapiens) (UniProt P19793). As to the kind of experiment: ATG_RXRa_TRANS: Attagene TRANS-FACTORIAL HepG2 Assay for human Retinoid X Receptor alpha (RXRa) (AID 2283012; active = hit-call score of the fitted dose curve at least 0.9, where 1 is the maximum). Put shortly: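 Read-out: fluorescent reporter-transcript fragments quantified by capillary electrophoresis after RT-PCR. Transiently transfected HepG2 cells carrying GAL4-UAS reporters and NR-GAL4 chimeras were exposed to chemical for 24 h; activity scored as increase over DMSO.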

The target of experiment [2] is human Retinoid X Receptor beta (RXRb), RXRB (gene 6257) (UniProt P28702). As to the kind of experiment: ATG_RXRb_TRANS: Attagene TRANS-FACTORIAL HepG2 Assay for human Retinoid X Receptor beta (RXRb) (AID 2283013; active = hit-call score of the fitted dose curve at least 0.9, where 1 is the maximum). Summed up:
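Read-out: reporter mRNA induction via RT-PCR plus capillary electrophoresis fluorescence, analysed as signal increase relative to DMSO. Cells were human HepG2, transiently transfected with GAL4-UAS reporter constructs and chimeric receptor-Gal4 fusions, dosed for 24 h.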

Experiment [3] addresses human Thyroid Receptor alpha (THRa1), THRA (gene 7067) (UniProt P10827). Nature of the experiment: ATG_THRa1_TRANS: Attagene TRANS-FACTORIAL HepG2 Assay for human Thyroid Receptor alpha (THRa1) (AID 2283014; active = hit-call score of the fitted dose curve at least 0.9, where 1 is the maximum). Summed up: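 HepG2 cells transiently transfected with chimeric NR-Gal4 and GAL4-UAS reporter units, dosed 24 h. Reporter mRNA quantified by RT-PCR, fluorescent labeling, HpaI digestion and capillary electrophoresis; gain-of-signal fit versus DMSO.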

Read-out in experiment [4]: E-selectin (Homo sapiens) (UniProt P16581)
Nature of the experiment: BSK_3C_Eselectin: BioMAP Diversity Plus: 3C Assay for Eselectin Biomarker Activity (AID 2283015).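 For outcome: cell surface E-selectin protein quantified by ELISA 24 h after dosing.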 As to conditions: primary human endothelial cells (HUVEC); actives raise or lower the signal. Summed up:
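Primary human umbilical vein endothelial cells (3C system), read 24 h after compound addition; E-selectin measured by ELISA. Bidirectional curve fitting against DMSO baseline; cytotoxicity by parallel SRB total-protein staining.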

Read-out in experiment [5]: Interleukin-1 alpha (IL1a), IL1A (gene 3552)
As to the kind of experiment: BSK_BE3C_IL1a: BioMAP Diversity Plus: BE3C Assay for Interleukin-1 alpha (IL1a) Biomarker Activity (AID 2283016). Particulars: primary human bronchial epithelial cells; actives raise or lower the signal. Put shortly: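 ELISA read-out of IL-1a from human lung bronchial epithelial primary cells, 24 h post-dose. Gain or loss of signal fitted relative to DMSO negative control.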

Read-out in experiment [6]: Monocyte Chemoattractant Protein-1 (MCP1), CCL2 (gene 6347)
Nature of the experiment: BSK_3C_MCP1: BioMAP Diversity Plus: 3C Assay for Monocyte Chemoattractant Protein-1 (MCP1) Biomarker Activity (AID 2283017). Particulars: primary human endothelial cells (HUVEC); actives raise or lower the signal. Summed up: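 Human umbilical vein endothelial cells (3C system) exposed to chemicals for 24 h; MCP-1 quantified by ELISA against the DMSO baseline with bidirectional fitting, and parallel SRB staining used to assess cytotoxicity.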

Read-out in experiment [7]: Human Leukocyte Antigen - DR isotype (HLADR), HLA-DRA (gene 3122)
Nature of the experiment: BSK_3C_HLADR: BioMAP Diversity Plus: 3C Assay for Human Leukocyte Antigen - DR isotype (HLADR) Biomarker Activity (AID 2283019).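 For outcome: ELISA of cell-surface HLA-DR on HUVEC 24 h after dosing.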 Particulars: primary human endothelial cells (HUVEC); actives raise or lower the signal. Put shortly:
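HUVEC monoculture, HLA-DR measured by ELISA 24 h after chemical dosing. Fitted bidirectionally against DMSO baseline; parallel SRB staining assessed cytotoxicity, with 3C proliferation read by SRB at 48 h.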

Read-out in experiment [8]: Interleukin-8 (IL8), CXCL8 (gene 3576)
As to the kind of experiment: BSK_3C_IL8: BioMAP Diversity Plus: 3C Assay for Interleukin-8 (IL8) Biomarker Activity (AID 2283020). As to conditions: primary human endothelial cells (HUVEC); actives raise or lower the signal. Put shortly: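 HUVEC, 3C stimulation; 24 h compound exposure; IL-8 read by ELISA; gain or loss of signal fitted relative to DMSO control.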

Records with an inconclusive call do not appear. Some structures have more than one record in an assay (separate samples or runs), and their calls can disagree. The source made the active and inactive calls. Rule for the calls, unless noted: active = hit-call score of the fitted dose curve at least 0.9, where 1 is the maximum; inactive = score below 0.9.

Sequence of Retinoic acid receptor RXR-alpha (Homo sapiens) (P19793 whole entry, looked up, the tested form may be a part): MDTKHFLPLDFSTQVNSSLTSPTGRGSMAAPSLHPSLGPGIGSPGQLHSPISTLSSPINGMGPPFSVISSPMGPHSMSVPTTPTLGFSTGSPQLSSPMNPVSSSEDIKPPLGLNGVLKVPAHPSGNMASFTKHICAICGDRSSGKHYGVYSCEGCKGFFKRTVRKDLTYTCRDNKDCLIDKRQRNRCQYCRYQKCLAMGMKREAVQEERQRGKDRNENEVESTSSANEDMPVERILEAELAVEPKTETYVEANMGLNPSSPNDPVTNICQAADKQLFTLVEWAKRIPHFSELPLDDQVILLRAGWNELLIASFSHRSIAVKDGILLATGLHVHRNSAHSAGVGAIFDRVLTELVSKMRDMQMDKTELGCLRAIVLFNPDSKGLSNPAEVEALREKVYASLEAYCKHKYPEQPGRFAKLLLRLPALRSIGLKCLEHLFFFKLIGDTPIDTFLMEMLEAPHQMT
Sequence of human Thyroid Receptor alpha (THRa1), THRA (gene 7067) (P10827 whole entry, looked up, the tested form may be a part): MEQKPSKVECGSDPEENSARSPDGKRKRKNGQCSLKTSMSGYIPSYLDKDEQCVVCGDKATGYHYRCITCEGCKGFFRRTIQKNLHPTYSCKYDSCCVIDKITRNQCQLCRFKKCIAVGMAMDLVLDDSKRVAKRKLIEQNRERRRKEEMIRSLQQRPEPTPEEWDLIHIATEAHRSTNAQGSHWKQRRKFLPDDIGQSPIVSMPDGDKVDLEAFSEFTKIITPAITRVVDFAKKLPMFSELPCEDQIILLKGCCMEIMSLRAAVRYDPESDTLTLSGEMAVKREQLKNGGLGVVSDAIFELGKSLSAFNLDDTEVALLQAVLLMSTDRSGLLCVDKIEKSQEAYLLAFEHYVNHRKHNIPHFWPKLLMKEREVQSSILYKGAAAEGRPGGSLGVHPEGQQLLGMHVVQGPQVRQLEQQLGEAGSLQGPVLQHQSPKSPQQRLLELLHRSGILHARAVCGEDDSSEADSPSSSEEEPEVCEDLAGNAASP
Sequence of E-selectin (Homo sapiens) (P16581 whole entry, looked up): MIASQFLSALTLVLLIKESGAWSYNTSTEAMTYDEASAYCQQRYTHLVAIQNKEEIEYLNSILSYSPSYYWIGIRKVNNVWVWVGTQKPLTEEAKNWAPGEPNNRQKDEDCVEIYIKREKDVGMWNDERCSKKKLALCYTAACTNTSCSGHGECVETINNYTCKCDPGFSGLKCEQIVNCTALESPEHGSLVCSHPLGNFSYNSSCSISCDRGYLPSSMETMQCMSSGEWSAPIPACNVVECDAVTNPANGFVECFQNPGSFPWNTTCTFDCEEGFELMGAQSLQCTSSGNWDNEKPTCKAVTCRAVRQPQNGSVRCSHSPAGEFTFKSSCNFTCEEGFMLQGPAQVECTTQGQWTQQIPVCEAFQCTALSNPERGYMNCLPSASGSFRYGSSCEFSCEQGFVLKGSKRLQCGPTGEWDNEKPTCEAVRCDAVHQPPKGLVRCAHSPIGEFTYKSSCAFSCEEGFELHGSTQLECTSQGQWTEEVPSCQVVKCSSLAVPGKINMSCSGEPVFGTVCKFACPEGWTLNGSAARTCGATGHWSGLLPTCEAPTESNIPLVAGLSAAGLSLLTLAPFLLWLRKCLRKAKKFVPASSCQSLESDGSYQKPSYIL
Sequence of human Retinoid X Receptor beta (RXRb), RXRB (gene 6257) (P28702 whole entry, looked up, the tested form may be a part): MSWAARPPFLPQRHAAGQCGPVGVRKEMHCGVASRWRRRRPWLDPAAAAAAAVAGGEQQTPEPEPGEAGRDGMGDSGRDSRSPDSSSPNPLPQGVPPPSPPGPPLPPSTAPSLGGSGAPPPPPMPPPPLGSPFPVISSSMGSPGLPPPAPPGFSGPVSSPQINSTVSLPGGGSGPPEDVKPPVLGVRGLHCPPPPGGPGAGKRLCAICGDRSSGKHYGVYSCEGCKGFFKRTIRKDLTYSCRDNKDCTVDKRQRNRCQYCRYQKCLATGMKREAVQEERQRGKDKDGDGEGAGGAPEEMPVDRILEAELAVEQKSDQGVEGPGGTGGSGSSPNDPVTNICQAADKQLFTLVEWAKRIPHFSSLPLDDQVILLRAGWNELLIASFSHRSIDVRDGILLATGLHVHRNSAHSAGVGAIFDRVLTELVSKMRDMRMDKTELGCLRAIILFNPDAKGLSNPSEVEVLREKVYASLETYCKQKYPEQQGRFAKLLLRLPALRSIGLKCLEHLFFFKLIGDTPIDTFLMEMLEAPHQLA

With `O=C(Nc1ccc2c(O)c(N=Nc3ccc(N=Nc4ccc(S(=O)(=O)O)cc4)cc3)c(S(=O)(=O)O)cc2c1)c1ccccc1`, the result in experiment [1], in experiment [2], in experiment [3], in experiment [4], in experiment [5] and in experiment [6] was inactive. The result in experiment [7] and in experiment [8] was inactive. Moreover, the AC50 (in general, the concentration at which the activity in the assay is half-maximal) in experiment [8] was 20 µM (active).
On to `O=C1c2ccccc2C(=O)c2c(O)ccc(O)c21`, for which the compound was called inactive in experiment [1], in experiment [2], in experiment [3], in experiment [4], in experiment [5] and in experiment [6]. Further, the AC50 in experiment [7] is 8.08 µM (active); in experiment [8] it was 2.12 µM (active).
Take `CCCCCC(=O)CC`: the result in experiment [1] and in experiment [3] was inactive.
As to `CCOc1ccccc1O`, the compound was classed as inactive in experiment [1] and in experiment [3].
Regarding `COC(=O)C=C(C)CCC=C(C)C`, the call in experiment [1] and in experiment [3] was inactive.
In the case of `CC(=O)c1c(C)c([N+](=O)[O-])c(C(C)(C)C)c([N+](=O)[O-])c1C`, the AC50 was 6.93 µM (active) in experiment [1] and 1 µM (active) in experiment [2]. Also, the result in experiment [4], in experiment [5], in experiment [6], in experiment [7] and in experiment [8] was inactive.
Consider `CC(O)C1CCCCC1` (centres undefined), for which the compound was called inactive in experiment [1] and in experiment [3].
Take `CCCCCCCCN1CCCC1=O`: the call in experiment [1] and in experiment [3] was inactive.
Turning to `CCCCCCCCCCCCCCN(CCO)CCO`, the compound was classed as inactive in experiment [1] and in experiment [3].
For the compound `c1ccc2[nH]cnc2c1`, the outcome in experiment [1] and in experiment [3] was inactive.
For `CCCC(O)C(O)CO` (centres undefined), the compound was classed as inactive in experiment [1] and in experiment [3].
In the case of `OCC(O)c1ccccc1` (centres undefined), the compound was called inactive in experiment [1] and in experiment [3].
With `Cc1ccc(S(N)(=O)=O)cc1`, the compound was called inactive in experiment [1] and in experiment [3].
As to `CC1(C)C2=CCCC(C)(C)[C@]23CC[C@H]1C3`, the compound was classed as inactive in experiment [1], in experiment [2] and in experiment [5]. Besides, the AC50 in experiment [4] was 32.8 µM (active); in experiment [6], 30.4 µM (active); in experiment [7], 29.1 µM (active); in experiment [8], 20 µM (active).
For the compound `CCCCCC(C=O)=Cc1ccccc1`, the call in experiment [1] and in experiment [5] was inactive. Moreover, the AC50 in experiment [2] is 73.8 µM (active); in experiment [4], 35.2 µM (active); in experiment [6], 31.5 µM (active); in experiment [7], 36.6 µM (active); in experiment [8], 28.8 µM (active).
On to `OCCOCCN1CCN(C2=Nc3ccccc3Sc3ccccc32)CC1`, for which the call in experiment [1] and in experiment [3] was inactive.
For `C[C@H]1C[C@@H](O)CC(C)(C)C1`, the call in experiment [1] and in experiment [3] was inactive.
Consider `CC(=O)CC(=O)Nc1ccccc1`, for which the compound was classed as inactive in experiment [1] and in experiment [3].
Regarding `COc1cc(Cl)c(OC)cc1N`, the compound was called inactive in experiment [1], in experiment [2], in experiment [4], in experiment [5], in experiment [6] and in experiment [7]. Besides, in experiment [8], the outcome was inactive.
With `CCOC(=O)CC(C)O` (centres undefined), the outcome in experiment [1] and in experiment [3] was inactive.
For `O=CN1CCOCC1`, the call in experiment [1], in experiment [2], in experiment [4], in experiment [5], in experiment [6] and in experiment [7] was inactive. Further, the outcome in experiment [8] was inactive.
With `C=CC(C)(O)CCC=C(C)C` (centres undefined), the result in experiment [1], in experiment [2], in experiment [4], in experiment [5], in experiment [6] and in experiment [7] was inactive. The outcome in experiment [8] was inactive.
Take `C[Si]1(C)O[Si](C)(C)O[Si](C)(C)O1`: the result in experiment [1] and in experiment [3] was inactive.
`CCOC(=O)C(C#N)=C(c1ccccc1)c1ccccc1`: the result in experiment [1], in experiment [3], in experiment [4], in experiment [5], in experiment [6] and in experiment [7] was inactive. In addition, in experiment [8], the outcome was inactive. Besides, in experiment [2], the AC50 was 26.6 µM (active).
Take `CCCCCCC(C)(C)S`: the compound was classed as inactive in experiment [2].
On to `CCCCCCCCCCCC(=O)OCC(O)CO` (centres undefined), for which the AC50 in experiment [2] is 100 µM (active).
On to `Cc1ncc[nH]1`, for which the compound was classed as inactive in experiment [1] and in experiment [3].
Turning to `NC(=S)NNC(N)=S`, in experiment [2], the result was inactive.
The same measure, in the same setting: then `Nc1ccc2c(O)cc(S(=O)(=O)O)cc2c1`, with “inactive”; and `[O-]n1ccccc1=S.[O-]n1ccccc1=S.[Zn+2]`, with “inactive”.
`OC[C@H]1O[C@@H]2O[C@H]3[C@H](O)[C@@H](O)[C@@H](O[C@H]4[C@H](O)[C@@H](O)[C@@H](O[C@H]5[C@H](O)[C@@H](O)[C@@H](O[C@H]6[C@H](O)[C@@H](O)[C@@H](O[C@H]7[C@H](O)[C@@H](O)[C@@H](O[C@H]8[C@H](O)[C@@H](O)[C@@H](O[C@H]9[C@H](O)[C@@H](O)[C@@H](O[C@H]1[C@H](O)[C@H]2O)O[C@@H]9CO)O[C@@H]8CO)O[C@@H]7CO)O[C@@H]6CO)O[C@@H]5CO)O[C@@H]4CO)O[C@@H]3CO`: in experiment [2], the call was inactive.
Turning to `CCCOCCO`, the call in experiment [2] and in experiment [3] was inactive.
In the case of `O=C(CC(=O)c1ccccc1)c1ccccc1`, the result in experiment [2] was inactive. Moreover, the AC50 in experiment [3] was 58.5 µM (active).

The values are drawn from PubChem BioAssay (EPA / NIEHS).
